# Laboratory results: paper PMC7862700, “An all-to-all approach to the identification of sequence-specific readers for epigenetic DNA modifications on cytosine”
# Legend:
# Assay in all cases: DAPPL (digital affinity profiling via proximity ligation, sequencing); 10 mM Tris-HCl pH 7.5, 50 mM NaCl, 1 mM DTT, 4% glycerol, room temperature, 30 min; GST-TFs on glutathione beads, 16-mer random dsDNA library, 0.1% formaldehyde crosslink after washing; high values mean tight binding
# FLI1 = target: T1, FLI1 (Homo sapiens, UniProt Q01543 1-452); conditions: protein: recombinant; tags: N-terminal GST; dsDNA, one strand shown
# T1 sequence: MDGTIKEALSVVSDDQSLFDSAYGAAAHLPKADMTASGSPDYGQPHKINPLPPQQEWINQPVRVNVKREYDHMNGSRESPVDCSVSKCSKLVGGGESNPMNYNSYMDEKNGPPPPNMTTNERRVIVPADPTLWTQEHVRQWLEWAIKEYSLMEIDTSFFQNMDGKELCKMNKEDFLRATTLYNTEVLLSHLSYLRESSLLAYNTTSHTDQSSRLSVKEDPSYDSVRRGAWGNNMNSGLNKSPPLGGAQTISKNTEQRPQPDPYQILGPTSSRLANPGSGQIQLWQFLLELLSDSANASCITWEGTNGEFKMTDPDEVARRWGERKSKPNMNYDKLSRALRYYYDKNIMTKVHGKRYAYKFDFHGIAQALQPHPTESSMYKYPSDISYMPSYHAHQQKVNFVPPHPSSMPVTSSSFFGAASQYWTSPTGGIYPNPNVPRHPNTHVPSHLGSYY
# Summary of the method: (§1)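 Pools of DNA-barcoded human transcription factors, expressed in yeast as GST fusions on glutathione beads and combined with a tag-only sample, were incubated with 200 nmole of a 16-mer random double-stranded DNA library. Incubation took 30 min at room temperature in Tris/NaCl/DTT/glycerol buffer and was followed by washing, 0.1% formaldehyde crosslinking, proximity ligation (BsaI/T4 ligase, 1 h, 37 °C), PCR amplification and sequencing on an Illumina NextSeq500. Binding signal is the ratio of a hexamer's read frequency for a factor to its frequency for the tag-only sample.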
# ELK1 = target: T2, ELK1 (Homo sapiens, UniProt P19419 1-428); conditions: protein: recombinant; tags: N-terminal GST; dsDNA, one strand shown
# T2 sequence: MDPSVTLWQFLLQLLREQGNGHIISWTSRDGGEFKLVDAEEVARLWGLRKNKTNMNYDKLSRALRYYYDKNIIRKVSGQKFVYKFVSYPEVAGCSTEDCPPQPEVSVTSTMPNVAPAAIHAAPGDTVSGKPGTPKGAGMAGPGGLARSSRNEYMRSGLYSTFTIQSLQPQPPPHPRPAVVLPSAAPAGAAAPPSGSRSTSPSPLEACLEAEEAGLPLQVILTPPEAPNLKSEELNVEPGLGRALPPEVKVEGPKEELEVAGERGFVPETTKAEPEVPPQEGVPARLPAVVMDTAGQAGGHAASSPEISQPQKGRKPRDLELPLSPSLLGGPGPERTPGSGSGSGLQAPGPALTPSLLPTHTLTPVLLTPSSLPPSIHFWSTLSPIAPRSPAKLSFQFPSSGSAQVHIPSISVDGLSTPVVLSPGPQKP
# Summary of the method: as §1
# GABPA = target: T3, GABPA (Homo sapiens, UniProt Q06546 1-454); conditions: protein: recombinant; tags: N-terminal GST; dsDNA, one strand shown
# T3 sequence: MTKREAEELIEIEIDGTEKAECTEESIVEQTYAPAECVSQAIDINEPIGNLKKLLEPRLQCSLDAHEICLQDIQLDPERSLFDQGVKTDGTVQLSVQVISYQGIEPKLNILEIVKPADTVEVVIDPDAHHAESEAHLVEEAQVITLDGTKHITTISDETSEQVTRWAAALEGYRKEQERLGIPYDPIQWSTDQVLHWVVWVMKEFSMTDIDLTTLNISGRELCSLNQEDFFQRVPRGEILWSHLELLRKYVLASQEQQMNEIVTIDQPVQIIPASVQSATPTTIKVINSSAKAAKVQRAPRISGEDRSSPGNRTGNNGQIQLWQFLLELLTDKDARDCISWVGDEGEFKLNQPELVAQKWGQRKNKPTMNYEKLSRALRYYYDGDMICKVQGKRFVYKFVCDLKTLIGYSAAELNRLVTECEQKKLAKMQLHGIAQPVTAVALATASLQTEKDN
# Summary of the method: as §1
# ERG = target: T4, ERG (Homo sapiens, UniProt P11308 1-479); conditions: protein: recombinant; tags: N-terminal GST; dsDNA, one strand shown
# T4 sequence: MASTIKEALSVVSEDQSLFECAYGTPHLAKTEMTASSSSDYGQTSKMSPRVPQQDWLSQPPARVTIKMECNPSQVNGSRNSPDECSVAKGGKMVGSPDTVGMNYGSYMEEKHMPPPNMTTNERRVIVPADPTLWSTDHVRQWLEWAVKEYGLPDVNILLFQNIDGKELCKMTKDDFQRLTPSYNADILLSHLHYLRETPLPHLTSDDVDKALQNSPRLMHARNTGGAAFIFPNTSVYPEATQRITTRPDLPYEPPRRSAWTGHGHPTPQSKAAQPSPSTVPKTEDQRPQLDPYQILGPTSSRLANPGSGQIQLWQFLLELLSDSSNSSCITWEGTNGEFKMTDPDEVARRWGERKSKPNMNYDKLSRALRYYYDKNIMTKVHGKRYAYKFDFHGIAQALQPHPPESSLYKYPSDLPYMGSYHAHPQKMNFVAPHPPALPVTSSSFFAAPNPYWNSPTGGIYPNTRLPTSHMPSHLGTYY
# Summary of the method: as §1
# ELF1 = ELF1 (Homo sapiens, UniProt P32519 1-619); conditions: protein: recombinant; tags: N-terminal GST; dsDNA, one strand shown
# Summary of the method: as §1
# EHF = target: T5, EHF (Homo sapiens, UniProt Q9NZC4 1-300); conditions: protein: recombinant; tags: N-terminal GST; dsDNA, one strand shown
# T5 sequence: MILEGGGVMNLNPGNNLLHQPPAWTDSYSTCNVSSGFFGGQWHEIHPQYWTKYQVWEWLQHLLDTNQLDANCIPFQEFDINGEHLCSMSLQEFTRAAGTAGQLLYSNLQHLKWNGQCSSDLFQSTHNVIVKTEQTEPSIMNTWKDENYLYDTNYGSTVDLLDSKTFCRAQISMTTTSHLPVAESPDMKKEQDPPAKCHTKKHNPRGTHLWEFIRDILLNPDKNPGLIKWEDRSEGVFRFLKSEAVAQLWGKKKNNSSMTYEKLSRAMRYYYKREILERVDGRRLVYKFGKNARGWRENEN
# Summary of the method: as §1
# SPI1 = SPI1 (Homo sapiens, UniProt P17947 1-270); conditions: protein: recombinant; tags: N-terminal GST; dsDNA, one strand shown
# Summary of the method: as §1
# SPIB = SPIB (Homo sapiens, UniProt Q01892 1-262); conditions: protein: recombinant; tags: N-terminal GST; dsDNA, one strand shown
# Summary of the method: as §1
# ELK3 = target: T6, ELK3 (Homo sapiens, UniProt P41970 1-407); conditions: protein: recombinant; tags: N-terminal GST; dsDNA, one strand shown
# T6 sequence: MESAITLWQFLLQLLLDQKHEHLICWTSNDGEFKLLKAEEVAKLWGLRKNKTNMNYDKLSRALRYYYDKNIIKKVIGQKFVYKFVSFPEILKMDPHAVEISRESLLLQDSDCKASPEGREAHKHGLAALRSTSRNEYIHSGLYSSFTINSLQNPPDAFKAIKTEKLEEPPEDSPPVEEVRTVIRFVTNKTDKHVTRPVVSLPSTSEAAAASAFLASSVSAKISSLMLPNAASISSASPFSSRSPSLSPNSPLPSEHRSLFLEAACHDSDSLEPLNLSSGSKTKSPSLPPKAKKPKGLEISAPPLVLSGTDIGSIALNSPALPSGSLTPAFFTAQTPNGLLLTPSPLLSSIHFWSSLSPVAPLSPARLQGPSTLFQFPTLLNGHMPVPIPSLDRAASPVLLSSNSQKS
# Summary of the method: as §1
# FEV = target: T7, FEV (Homo sapiens, UniProt Q99581 1-238); conditions: protein: recombinant; tags: N-terminal GST; dsDNA, one strand shown
# T7 sequence: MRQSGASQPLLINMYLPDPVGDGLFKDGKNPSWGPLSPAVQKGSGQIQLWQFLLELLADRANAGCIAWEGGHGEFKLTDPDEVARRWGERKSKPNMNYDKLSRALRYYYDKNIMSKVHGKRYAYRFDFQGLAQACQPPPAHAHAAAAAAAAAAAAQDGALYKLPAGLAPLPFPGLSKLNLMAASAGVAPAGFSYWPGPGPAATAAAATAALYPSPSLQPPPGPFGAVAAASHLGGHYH
# Summary of the method: as §1
# ETV5 = ETV5 (Homo sapiens, UniProt P41161 1-510); conditions: protein: recombinant; tags: N-terminal GST; dsDNA, one strand shown
# Summary of the method: as §1
# HSF1 = HSF1 (Homo sapiens, UniProt Q00613 1-529); conditions: protein: recombinant; tags: N-terminal GST; chain copies: 3; dsDNA, one strand shown
# Summary of the method: as §1
# SPIC = target: T8, SPIC (Homo sapiens, UniProt Q8N5J4 1-248); conditions: protein: recombinant; tags: N-terminal GST; dsDNA, one strand shown
# T8 sequence: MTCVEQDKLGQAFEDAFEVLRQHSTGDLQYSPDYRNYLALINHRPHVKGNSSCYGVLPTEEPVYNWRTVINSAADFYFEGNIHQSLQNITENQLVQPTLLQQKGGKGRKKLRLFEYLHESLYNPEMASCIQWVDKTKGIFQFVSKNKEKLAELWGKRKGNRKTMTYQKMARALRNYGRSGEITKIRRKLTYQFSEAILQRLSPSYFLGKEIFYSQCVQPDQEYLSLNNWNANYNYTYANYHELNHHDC
# Summary of the method: as §1
# ELF4 = ELF4 (Homo sapiens, UniProt Q99607 1-663); conditions: protein: recombinant; tags: N-terminal GST; dsDNA, one strand shown
# Summary of the method: as §1
# ELK4 = target: T9, ELK4 (Homo sapiens, UniProt P28324-2 1-405); conditions: protein: recombinant; tags: N-terminal GST; dsDNA, one strand shown
# T9 sequence: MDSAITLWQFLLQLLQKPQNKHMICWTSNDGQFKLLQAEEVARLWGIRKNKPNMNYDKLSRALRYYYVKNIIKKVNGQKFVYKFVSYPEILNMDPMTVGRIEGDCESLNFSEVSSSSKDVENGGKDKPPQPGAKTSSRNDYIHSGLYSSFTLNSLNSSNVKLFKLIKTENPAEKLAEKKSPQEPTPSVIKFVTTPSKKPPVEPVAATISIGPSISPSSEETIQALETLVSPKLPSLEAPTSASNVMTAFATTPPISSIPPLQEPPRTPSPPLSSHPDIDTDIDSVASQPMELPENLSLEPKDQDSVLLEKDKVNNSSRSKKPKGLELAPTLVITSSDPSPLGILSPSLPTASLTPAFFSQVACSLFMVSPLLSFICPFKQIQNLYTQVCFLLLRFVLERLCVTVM
# Summary of the method: as §1
# ETV2 = target: T10, ETV2 (Homo sapiens, UniProt O00321 1-342); conditions: protein: recombinant; tags: N-terminal GST; dsDNA, one strand shown
# T10 sequence: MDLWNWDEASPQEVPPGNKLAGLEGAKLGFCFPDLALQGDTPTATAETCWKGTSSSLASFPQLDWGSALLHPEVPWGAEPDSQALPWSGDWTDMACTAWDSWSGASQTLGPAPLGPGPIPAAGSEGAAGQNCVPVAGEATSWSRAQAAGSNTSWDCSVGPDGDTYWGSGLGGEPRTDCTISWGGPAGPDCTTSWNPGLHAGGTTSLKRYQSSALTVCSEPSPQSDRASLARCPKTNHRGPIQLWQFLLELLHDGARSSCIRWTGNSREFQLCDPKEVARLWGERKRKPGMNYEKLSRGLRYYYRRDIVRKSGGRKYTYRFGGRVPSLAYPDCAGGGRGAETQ
# Summary of the method: as §1
# ELF3 = target: T11, ELF3 (Homo sapiens, UniProt P78545 1-371); conditions: protein: recombinant; tags: N-terminal GST; dsDNA, one strand shown
# T11 sequence: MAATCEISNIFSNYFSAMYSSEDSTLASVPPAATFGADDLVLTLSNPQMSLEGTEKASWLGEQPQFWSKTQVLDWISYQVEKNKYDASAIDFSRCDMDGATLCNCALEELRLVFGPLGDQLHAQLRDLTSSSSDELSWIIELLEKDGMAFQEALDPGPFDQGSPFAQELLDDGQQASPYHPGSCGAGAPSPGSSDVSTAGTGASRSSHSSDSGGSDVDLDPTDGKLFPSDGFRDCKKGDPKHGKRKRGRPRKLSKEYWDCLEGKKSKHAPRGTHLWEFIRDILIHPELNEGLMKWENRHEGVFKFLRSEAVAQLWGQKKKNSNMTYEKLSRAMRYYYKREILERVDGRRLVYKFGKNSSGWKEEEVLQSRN
# Summary of the method: as §1
# CRX = CRX (Homo sapiens, UniProt O43186 1-299); conditions: protein: recombinant; tags: N-terminal GST; dsDNA, one strand shown
# Summary of the method: as §1
# ETV1 = ETV1 (Homo sapiens, UniProt P50549 1-477); conditions: protein: recombinant; tags: N-terminal GST; dsDNA, one strand shown
# Summary of the method: as §1
# Sequence of CRX (O43186 whole entry): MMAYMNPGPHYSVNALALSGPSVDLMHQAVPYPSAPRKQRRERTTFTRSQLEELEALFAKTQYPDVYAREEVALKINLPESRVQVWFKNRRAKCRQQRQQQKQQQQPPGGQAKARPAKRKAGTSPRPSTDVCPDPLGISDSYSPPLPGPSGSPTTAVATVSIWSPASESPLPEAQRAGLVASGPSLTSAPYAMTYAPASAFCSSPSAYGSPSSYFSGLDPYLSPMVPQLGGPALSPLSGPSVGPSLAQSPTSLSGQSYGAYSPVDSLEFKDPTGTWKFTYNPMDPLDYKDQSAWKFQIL
# Sequence of HSF1 (Q00613 whole entry): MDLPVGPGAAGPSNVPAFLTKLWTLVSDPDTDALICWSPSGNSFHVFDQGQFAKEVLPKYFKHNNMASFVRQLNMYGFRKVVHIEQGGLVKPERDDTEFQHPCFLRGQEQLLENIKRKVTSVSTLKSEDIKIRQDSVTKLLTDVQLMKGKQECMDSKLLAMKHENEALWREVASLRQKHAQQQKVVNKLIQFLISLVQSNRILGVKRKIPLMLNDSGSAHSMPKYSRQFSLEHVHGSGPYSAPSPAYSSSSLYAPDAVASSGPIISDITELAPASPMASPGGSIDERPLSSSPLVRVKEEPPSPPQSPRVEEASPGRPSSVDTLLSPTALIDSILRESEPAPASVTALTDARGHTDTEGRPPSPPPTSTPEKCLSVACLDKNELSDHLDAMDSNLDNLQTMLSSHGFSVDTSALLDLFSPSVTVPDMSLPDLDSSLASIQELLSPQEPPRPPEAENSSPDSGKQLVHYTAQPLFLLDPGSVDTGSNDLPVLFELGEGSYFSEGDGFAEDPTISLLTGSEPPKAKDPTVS
# Sequence of ETV5 (P41161 whole entry): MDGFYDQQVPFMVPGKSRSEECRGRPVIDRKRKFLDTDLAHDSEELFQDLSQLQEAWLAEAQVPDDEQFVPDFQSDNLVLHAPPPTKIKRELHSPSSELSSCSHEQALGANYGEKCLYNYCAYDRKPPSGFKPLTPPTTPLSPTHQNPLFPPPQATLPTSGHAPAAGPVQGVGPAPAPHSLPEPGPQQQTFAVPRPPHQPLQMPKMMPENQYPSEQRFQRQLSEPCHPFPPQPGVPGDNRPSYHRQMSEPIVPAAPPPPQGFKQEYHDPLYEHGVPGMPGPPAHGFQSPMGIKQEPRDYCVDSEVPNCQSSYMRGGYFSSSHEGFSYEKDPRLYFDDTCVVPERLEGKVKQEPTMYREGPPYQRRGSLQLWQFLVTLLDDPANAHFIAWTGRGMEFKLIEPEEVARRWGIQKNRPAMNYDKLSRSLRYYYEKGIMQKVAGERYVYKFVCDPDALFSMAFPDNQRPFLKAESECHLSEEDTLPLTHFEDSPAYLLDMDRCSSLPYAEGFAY
# Sequence of ETV1 (P50549 whole entry): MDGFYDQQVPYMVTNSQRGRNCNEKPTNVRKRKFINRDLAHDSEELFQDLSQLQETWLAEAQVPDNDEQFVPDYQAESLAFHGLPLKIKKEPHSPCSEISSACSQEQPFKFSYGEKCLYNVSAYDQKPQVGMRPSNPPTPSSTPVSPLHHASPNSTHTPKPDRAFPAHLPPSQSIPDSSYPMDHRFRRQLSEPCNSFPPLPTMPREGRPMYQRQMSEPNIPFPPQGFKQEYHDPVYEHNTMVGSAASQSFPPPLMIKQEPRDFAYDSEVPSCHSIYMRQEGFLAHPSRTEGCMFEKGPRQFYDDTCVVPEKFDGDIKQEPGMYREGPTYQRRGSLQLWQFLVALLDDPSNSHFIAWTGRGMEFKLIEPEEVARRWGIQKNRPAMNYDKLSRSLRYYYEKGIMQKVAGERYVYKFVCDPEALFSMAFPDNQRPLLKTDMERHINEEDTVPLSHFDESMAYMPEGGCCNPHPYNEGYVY
# Sequence of SPIB (Q01892 whole entry): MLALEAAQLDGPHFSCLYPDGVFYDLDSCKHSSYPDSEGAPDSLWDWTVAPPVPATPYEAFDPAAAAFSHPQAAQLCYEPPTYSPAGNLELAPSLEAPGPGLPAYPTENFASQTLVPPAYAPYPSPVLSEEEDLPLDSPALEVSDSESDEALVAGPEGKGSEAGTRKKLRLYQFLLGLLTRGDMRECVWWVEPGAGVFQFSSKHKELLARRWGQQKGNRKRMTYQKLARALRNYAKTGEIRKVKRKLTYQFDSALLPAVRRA
# Sequence of ELF1 (P32519 whole entry): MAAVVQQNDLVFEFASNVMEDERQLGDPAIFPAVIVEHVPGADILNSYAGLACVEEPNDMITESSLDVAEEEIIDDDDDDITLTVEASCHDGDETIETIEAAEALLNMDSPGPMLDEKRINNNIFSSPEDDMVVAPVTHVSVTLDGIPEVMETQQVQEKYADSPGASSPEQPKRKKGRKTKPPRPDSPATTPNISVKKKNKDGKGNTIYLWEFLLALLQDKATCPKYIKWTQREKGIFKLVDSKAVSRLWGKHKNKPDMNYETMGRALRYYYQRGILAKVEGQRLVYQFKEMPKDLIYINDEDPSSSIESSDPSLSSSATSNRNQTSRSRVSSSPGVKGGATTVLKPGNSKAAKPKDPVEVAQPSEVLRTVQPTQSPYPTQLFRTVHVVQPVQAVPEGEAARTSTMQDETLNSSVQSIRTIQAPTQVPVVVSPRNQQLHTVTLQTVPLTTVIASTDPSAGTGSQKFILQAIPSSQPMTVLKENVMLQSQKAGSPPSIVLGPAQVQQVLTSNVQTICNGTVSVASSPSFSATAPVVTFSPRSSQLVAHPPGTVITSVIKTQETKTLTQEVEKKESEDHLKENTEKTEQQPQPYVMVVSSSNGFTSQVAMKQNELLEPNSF
# Sequence of ELF4 (Q99607 whole entry): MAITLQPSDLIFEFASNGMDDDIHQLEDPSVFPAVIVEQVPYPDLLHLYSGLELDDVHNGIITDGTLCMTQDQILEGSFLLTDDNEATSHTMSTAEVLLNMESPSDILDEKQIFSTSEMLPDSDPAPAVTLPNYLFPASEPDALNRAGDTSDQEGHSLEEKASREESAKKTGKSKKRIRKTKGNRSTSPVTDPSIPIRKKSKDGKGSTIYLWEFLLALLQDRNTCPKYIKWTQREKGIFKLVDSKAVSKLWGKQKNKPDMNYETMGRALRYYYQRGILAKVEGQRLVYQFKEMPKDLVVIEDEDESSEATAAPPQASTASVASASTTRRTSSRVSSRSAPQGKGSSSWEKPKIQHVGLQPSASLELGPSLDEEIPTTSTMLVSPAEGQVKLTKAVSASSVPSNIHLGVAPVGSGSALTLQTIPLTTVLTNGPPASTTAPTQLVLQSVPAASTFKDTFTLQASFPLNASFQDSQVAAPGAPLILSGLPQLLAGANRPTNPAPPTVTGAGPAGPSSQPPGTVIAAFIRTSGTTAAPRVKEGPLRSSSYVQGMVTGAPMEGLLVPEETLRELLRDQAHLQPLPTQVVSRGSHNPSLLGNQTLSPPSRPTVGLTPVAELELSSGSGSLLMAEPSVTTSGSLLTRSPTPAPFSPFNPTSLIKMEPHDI
sequence,measurement,setting,value
ACCTAA,binding signal,FLI1,"1.19 fold enrichment (6-mer frequency, TF over GST control)"
same,binding signal,ELK1,"1.08 fold enrichment (6-mer frequency, TF over GST control)"
same,binding signal,GABPA,"1.17 fold enrichment (6-mer frequency, TF over GST control)"
same,binding signal,ERG,"1.13 fold enrichment (6-mer frequency, TF over GST control)"
same,binding signal,ELF1,"1.18 fold enrichment (6-mer frequency, TF over GST control)"
same,binding signal,EHF,"1.12 fold enrichment (6-mer frequency, TF over GST control)"
same,binding signal,SPI1,"1.2 fold enrichment (6-mer frequency, TF over GST control)"
same,binding signal,SPIB,"1.19 fold enrichment (6-mer frequency, TF over GST control)"
same,binding signal,ELK3,"1.2 fold enrichment (6-mer frequency, TF over GST control)"
same,binding signal,FEV,"1.12 fold enrichment (6-mer frequency, TF over GST control)"
same,binding signal,ETV5,"1.22 fold enrichment (6-mer frequency, TF over GST control)"
same,binding signal,HSF1,"1.21 fold enrichment (6-mer frequency, TF over GST control)"
same,binding signal,SPIC,"1.21 fold enrichment (6-mer frequency, TF over GST control)"
same,binding signal,ELF4,"1.27 fold enrichment (6-mer frequency, TF over GST control)"
same,binding signal,ELK4,"1.13 fold enrichment (6-mer frequency, TF over GST control)"
same,binding signal,ETV2,"1.17 fold enrichment (6-mer frequency, TF over GST control)"
same,binding signal,ELF3,"1.2 fold enrichment (6-mer frequency, TF over GST control)"
same,binding signal,CRX,"1.57 fold enrichment (6-mer frequency, TF over GST control)"
same,binding signal,ETV1,"1.18 fold enrichment (6-mer frequency, TF over GST control)"
